# Test results taken from the antibiotic and cytotoxicity screens of Wong et al. (2023).
# In all, about 39,000 compounds went through this assay and about 3,300 (8.5%) were called active. For the sample, actives were picked, then their nearest neighbours and some compounds at random.
# Tested on: HepG2
# Experiment: cytotoxicity call (relative viability < 0.9)
# Conditions: 10 µM
row,Compound,cytotoxicity call
1,C[C@H](CO)N1C[C@H](C)[C@@H](CN(C)C(=O)Nc2ccc3c(c2)OCO3)Oc2ccc(NC(=O)Nc3cccc4ccccc34)cc2C1=O,inactive
2,Cc1cc(C(=O)Nc2cccc3c2O[C@H](CN(C)Cc2ccncc2)[C@@H](C)CN([C@H](C)CO)C3=O)n(C)n1,inactive
3,C[C@@H]1CN([C@@H](C)CO)C(=O)c2cc(NC(=O)Nc3ccccc3)ccc2O[C@@H]1CN(C)C(=O)Nc1cccc2ccccc12,inactive
4,C[C@@H]1CN([C@@H](C)CO)C(=O)c2cc(NS(=O)(=O)c3ccc(F)cc3)ccc2O[C@@H](C)CCCCO[C@H]1CN(C)CC1CCCCC1,inactive
5,COc1ccc(S(=O)(=O)N(C)C[C@@H]2Oc3c(NC(=O)Nc4cccc5ccccc45)cccc3C(=O)N([C@@H](C)CO)C[C@@H]2C)cc1,inactive
6,C[C@H](CO)N1C[C@H](C)[C@@H](CN(C)CC2CCCCC2)OCCCC[C@H](C)Oc2ccc(NC(=O)C3CCCCC3)cc2C1=O,inactive
7,Cc1ccc(CN)s1,inactive
8,C[C@@H]1CCCCO[C@H](CN(C)C(=O)c2ccncc2)[C@H](C)CN([C@@H](C)CO)C(=O)c2cc(NS(=O)(=O)c3ccc(Cl)cc3)ccc2O1,inactive
9,C[C@@H]1CN([C@@H](C)CO)C(=O)c2cc(NC(=O)NC3CCCCC3)ccc2O[C@@H](C)CCCCO[C@H]1CN(C)Cc1ccccc1,inactive
10,O=C(C[C@H]1CC[C@H]2[C@@H](COC[C@@H](O)CN2C(=O)Nc2ccc(Cl)cc2)O1)NCCc1ccncc1,active
11,Cn1cnnc1Sc1c([N+](=O)[O-])ncn1C,inactive
12,COC(=O)c1c(CC[C@@H](CO)NC(=O)N2CCC[C@H]2Cn2cc(Cc3ccccc3)nn2)oc(C(C)=O)c1C(=O)OC,inactive
13,CNC(=O)C[C@H]1CC[C@@H]2[C@H](COc3ccc(NC(=O)c4ccc(C(F)(F)F)cc4)cc3C(=O)N2C)O1,inactive
14,COc1ccc(CN(C)C[C@H]2Oc3c(NC(=O)Nc4ccc(C(F)(F)F)cc4)cccc3C(=O)N([C@H](C)CO)C[C@H]2C)cc1,inactive
15,Cc1noc(C)c1S(=O)(=O)Nc1ccc2c(c1)C(=O)N([C@H](C)CO)C[C@H](C)[C@H](CN(C)C(=O)Nc1ccccc1)OCCCC[C@H](C)O2,inactive
16,O=c1c(-c2ccc(O)cc2)coc2c([C@H]3O[C@H](CO)[C@@H](O)[C@H](O)[C@H]3O)c(O)ccc12,inactive
17,C[C@H](CO)N1C[C@H](C)[C@@H](CN(C)C(=O)Nc2ccccc2)Oc2cc(C#C[C@@H](C)O)ccc2S1(=O)=O,inactive
18,C[C@@H]1CN([C@@H](C)CO)C(=O)c2cc(C#CC3(O)CCCC3)cnc2O[C@@H]1CN(C)C(=O)Cc1cccnc1,inactive
19,C[C@@H]1CN([C@@H](C)CO)C(=O)c2cc(NC(=O)CCCCCC(=O)Nc3ccccc3N)ccc2O[C@@H](C)CCCCO[C@@H]1CN(C)S(=O)(=O)c1ccc(Cl)cc1,inactive
20,C[C@@H]1CCCCO[C@@H](CN(C)S(=O)(=O)c2ccccc2)[C@@H](C)CN([C@@H](C)CO)C(=O)c2cc(NC(=O)Nc3ccc(F)cc3)ccc2O1,inactive
21,CC(C)c1c(O)ccc2c1CC[C@H]1C(C)(C)CCC[C@]21C,active
22,C[C@@H]1CCCCO[C@H](CN(C)Cc2ccc(Cl)c(Cl)c2)[C@@H](C)CN([C@H](C)CO)C(=O)c2cc(NC(=O)C3CCCCC3)ccc2O1,inactive
23,OCc1ccccc1O,inactive

row,Compound,cytotoxicity call
1,Cc1cc(=O)n2nc(S(C)(=O)=O)nc2[nH]1,inactive
2,C[C@H]1CCCCO[C@@H](CN(C)C(=O)NC2CCCCC2)[C@@H](C)CN([C@@H](C)CO)C(=O)c2cc(NC(=O)Nc3ccccc3)ccc2O1,inactive
3,COc1ccc(NC(=O)N(C)C[C@@H]2Oc3ccc(NC(=O)CCCCCC(=O)Nc4ccccc4N)cc3CC(=O)N([C@@H](C)CO)C[C@@H]2C)cc1,inactive
4,Nc1nc(=O)n([C@@H]2O[C@H](CO)[C@@H](O)[C@@H]2F)cc1I,inactive
5,C[C@@H]1CCCCO[C@@H](CN(C)C(=O)NC2CCCCC2)[C@@H](C)CN([C@@H](C)CO)C(=O)c2cc(NC(=O)Nc3ccc(F)cc3)ccc2O1,inactive
6,CC12CCC3c4ccc(O)cc4CCC3C1CC(O)C2O (configuration not stated),inactive
7,C[C@H]1CN([C@@H](C)CO)C(=O)c2cccc(NC(=O)c3nc4ccccc4s3)c2O[C@H]1CN(C)C(=O)Nc1cccc2ccccc12,inactive
8,CC(C)NC(=O)N(C)C[C@@H]1OCc2cn(nn2)CCCC(=O)N([C@@H](C)CO)C[C@H]1C,inactive
9,NCc1c(Cl)cccc1Cl,inactive
10,N=c1cc(N2CCCCC2)nc(N)n1OS(=O)(=O)O,inactive
11,C[C@H](CO)N1C[C@H](C)[C@@H](CN(C)C(=O)Nc2cccc3ccccc23)Oc2c(NC(=O)Nc3cccc4ccccc34)cccc2C1=O,inactive
12,C[C@H](CO)N1C[C@H](C)[C@H](CN(C)Cc2ccc(-c3ccccc3)cc2)Oc2ccc(NS(=O)(=O)c3ccc(F)cc3)cc2C1=O,inactive
13,COCC#Cc1cnc2c(c1)C(=O)N([C@H](C)CO)C[C@H](C)[C@@H](CN(C)S(=O)(=O)c1cccc(OC)c1)O2,inactive
14,COc1ccccc1OCCNCC(O)COc1cccc2[nH]c3ccccc3c12 (configuration not stated),active
15,C[C@H](CO)N1C[C@H](C)[C@H](CN(C)C(=O)NC2CCCCC2)Oc2c(NC(=O)C3CCOCC3)cccc2C1=O,inactive
16,C[C@@H]1CCCCO[C@H](CN(C)Cc2ccccc2)[C@@H](C)CN([C@@H](C)CO)C(=O)c2cc(NC(=O)NC3CCCCC3)ccc2O1,active
17,C[C@@H]1CCCCO[C@@H](CN(C)C(=O)Nc2cccc3ccccc23)[C@@H](C)CN([C@H](C)CO)C(=O)c2cc(NC(=O)c3ccccc3)ccc2O1,inactive
18,Nc1nnc(-c2ccno2)o1,inactive
19,C[C@@H]1CN([C@H](C)CO)C(=O)CCCn2nncc2CO[C@@H]1CN(C)C(=O)Nc1ccc2c(c1)OCCO2,inactive
20,CO[C@H](CN(C)S(=O)(=O)c1cn(C)cn1)[C@H](C)CN(C(=O)Nc1ccc(C(F)(F)F)cc1)[C@@H](C)CO,inactive
21,COc1ccc(CN(C)C[C@H]2OCCCC[C@H](C)Oc3ccc(NC(=O)Nc4ccc(C(F)(F)F)cc4)cc3C(=O)N([C@@H](C)CO)C[C@@H]2C)cc1,active
22,C[C@H](CO)N1C[C@H](C)[C@H](CN(C)C(=O)Cc2ccccc2)OCCCC[C@H](C)Oc2ccc(NC(=O)Nc3ccc4c(c3)OCO4)cc2C1=O,active
23,c1coc(CNC[C@H]2Cn3nncc3CO2)c1,inactive

row,Compound,cytotoxicity call
1,C[C@@H]1CCCCO[C@H](CN(C)C(=O)Nc2cccc3ccccc23)[C@H](C)CN([C@H](C)CO)C(=O)c2cc(NS(=O)(=O)c3ccccc3)ccc2O1,active
2,C[C@H]1CN([C@@H](C)CO)C(=O)c2cccc(NC(=O)c3ccncc3)c2O[C@H]1CN(C)Cc1ccc(C(=O)O)cc1,inactive
3,COc1ccc(S(=O)(=O)N(C)C[C@@H]2OCCCC[C@H](C)Oc3ccc(NC(=O)Nc4ccc(C(F)(F)F)cc4)cc3C(=O)N([C@H](C)CO)C[C@H]2C)cc1,inactive
4,CO[C@@H](CN(C)C(=O)C1CCOCC1)[C@H](C)CN(C(=O)Nc1ccc(C(F)(F)F)cc1)[C@@H](C)CO,inactive
5,Cc1cc(O)c(C=O)c2c1C(=O)Oc1c(COC(=O)C=CC(=O)O)c(O)c(C(=O)O)c(C)c1O2,inactive
6,C[C@@H]1CN([C@H](C)CO)C(=O)c2cccc(NS(=O)(=O)c3ccccc3)c2O[C@@H]1CN(C)Cc1ccc(-c2ccccc2)cc1,active
7,O=C(C[C@@H]1CC[C@@H]2[C@H](COC[C@@H](O)CN2S(=O)(=O)c2ccc(Cl)cc2)O1)N[C@@H]1CCN(Cc2ccccc2)C1,inactive
8,Cc1ccc(S(=O)(=O)Nc2ccc3c(c2)CC(=O)N([C@@H](C)CO)C[C@H](C)[C@H](CN(C)S(C)(=O)=O)O3)cc1,inactive
9,CNC(=O)C[C@H]1CC[C@H]2[C@@H](COC[C@@H](O)CN2C(=O)c2ccc3c(c2)OCO3)O1,inactive
10,COc1cc(OC)nc([C@@H](NC(=O)C2CCN(Cc3ccc(Oc4ccccc4)cc3)CC2)c2ccccc2C)n1,active
11,O=C(NC(=O)N1CCOCC1)c1ccc(S(=O)(=O)N2CCOCC2)cc1,inactive
12,COC(=O)C1(C)CCCC2(C)c3ccc(O)c(C(C)C)c3CCC12 (configuration not stated),active
13,C[C@@H]1CCCCO[C@@H](CN(C)Cc2ccc(C(F)(F)F)cc2)[C@@H](C)CN([C@H](C)CO)C(=O)c2cc(NS(=O)(=O)c3ccc(F)cc3)ccc2O1,active
14,C[C@@H]1CN([C@H](C)CO)C(=O)c2cc(NS(=O)(=O)c3ccc(Cl)cc3)ccc2O[C@@H](C)CCCCO[C@@H]1CN(C)C(=O)C1CCCCC1,active
15,COc1ccc(CN(C)C[C@@H]2OCCCC[C@H](C)Oc3ccc(NC(=O)Nc4ccccc4)cc3C(=O)N([C@@H](C)CO)C[C@H]2C)cc1,inactive
16,N#C/C(=C\c1ccc(O)c(O)c1)C(N)=O,active
17,CO[C@@H]1CN(C)C(=O)c2ccc(NS(=O)(=O)c3cn(C)cn3)cc2OC[C@@H](C)N(Cc2cccc(F)c2)C[C@@H]1C,inactive
18,C[C@H](CO)N1C[C@H](C)[C@H](CN(C)Cc2ccncc2)Oc2c(NS(=O)(=O)c3cccs3)cccc2C1=O,inactive
19,C[C@H]1CN([C@@H](C)CO)C(=O)c2cc(NS(=O)(=O)c3ccc(F)cc3)ccc2O[C@@H]1CN(C)C(=O)Nc1ccc(C(F)(F)F)cc1,inactive
20,C[C@@H]1CCCCO[C@H](CN(C)C(=O)Nc2ccc(F)cc2)[C@@H](C)CN([C@H](C)CO)C(=O)c2cc(NC(=O)Nc3ccc(F)cc3)ccc2O1,inactive
21,NC(=S)c1ccc(-n2cncn2)nc1,inactive
22,C[C@H]1CN([C@@H](C)CO)C(=O)c2cc(NC(=O)Nc3ccc(C(F)(F)F)cc3)ccc2O[C@H]1CN(C)Cc1ccc(-c2ccccc2)cc1,active
